According to PubChem BioAssay (NCI):
Values joined by “and” are separate entries in the source; they are usually repeats but may differ in a detail not shown here. Equal entries are not always repeated. Compounds without any hit were thinned out: in the full panel of roughly 83,000, 20% have a hit.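 Cell lines were cultured in 96-well plates, exposed to a single compound concentration, and assessed for percent growth 48 hours later.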 Active and inactive are the calls of the source. Rule for the calls: active = growth percent below 10; inactive = the rest.

The compounds below were run on MDA-MB-468 breast (assay: NCI-60 one-dose screen, 48 h (100 = growth as untreated, 0 = no growth, -100 = all killed)). Conditions: 10 µM unless noted.

SMILES | growth
CCCCCOC(=O)c1cccc(NC(=O)CN(CC)CC)c1 | 106% (inactive)
COc1cc2nc3cc([N+](=O)[O-])ccc3c(NCCCNCCO)c2cc1OC | -49.4% (active)
CC(O)Cn1cnc2c1c(=O)n(C)c(=O)n2C (centres undefined) | 78.5% (inactive)
NC(=S)NNC1CCCCC1 | 99% (inactive)
O[C@@H](c1cc(C(F)(F)F)nc2c(C(F)(F)F)cccc12)[C@H]1CCCCN1 | 42.6% (inactive)
CCSc1nnc2c3cc(Br)ccc3n(C)c2n1 | 115% (inactive)
COc1cc2c3c(c(=O)oc2cc1OS(=O)(=O)c1ccc(C(F)(F)F)cc1)CCCCC3 | 67% (inactive)
COc1cc2nc(-c3ccc(C(F)(F)F)cc3)cc(OCCCN3CCOCC3)c2cc1OC | 49.4% (inactive)
O=P(OCCCl)(OCCCl)C(O)c1ccccc1Cl (centres undefined) | 109% (inactive)
O=C(NC(=O)c1ccc(F)c(Cl)c1)NC1CC1 | 103% (inactive) and 87.4% (inactive)
COc1ccc(NC(=O)CSc2nc3ccc(Cl)cc3c(=O)n2-c2ccccc2C(F)(F)F)c(OC)c1OC | 79.6% (inactive)
CCSc1oc(C)nc1[P+](c1ccccc1)(c1ccccc1)c1ccccc1 | -20.3% (active)
COc1cc(C2CC(=O)Nc3n[nH]c(-c4ccccc4)c32)cc(OC)c1OC (centres undefined) | 38.5% (inactive)
O=C1/C(=C/c2ccc(O)cc2)COc2ccc(O)c(O)c21 | -2.18% (active)
C=C1CC2(OC1=O)C(=O)N(CCCCCCCCCCCCN1C(=O)C3(CC(=C)C(=O)O3)c3ccccc31)c1ccccc12 (centres undefined) | 70.2% (inactive)
CC(C)C[C@H](NC(=O)/C=C/Cn1ccc2ccccc2c1=O)B(O)O | -6.84% (active)
O=C(O)C[C@H](O)C[C@H](O)/C=C/c1c(C2CC2)nc2ccccc2c1-c1ccc(F)cc1 | 75.1% (inactive)
O=C(CC(c1ccccc1)N1CCOCC1)c1ccccc1 (centres undefined) | 73.4% (inactive)
CCC1C[N+]2=C(c3cc(OC)c(OC)cc3CC2)c2c1cc1n2CCc2cc(OC)c(OC)cc2-1 (centres undefined) | 1.92% (active)
NC(=O)NCCO | 102% (inactive)

SMILES | growth
CC1=CC(=Nc2ccc(N(C)C)cc2)C=C(C)C1=O | 15% (inactive)
Cn1cc(-c2nc(-c3cn(C)c4ncccc34)cs2)c2cc(F)ccc21 | -8.46% (active)
O=C(/C=C/c1ccc(Br)cc1)c1ccccc1 | 96.3% (inactive)
CCOC(=O)c1c(/N=C2\SC(=O)/C(=C\C(=O)OC)N2NC)sc2c1CCN(C(=O)OCC)C2 | 100% (inactive)
COc1cc2nccc(Oc3ccc(NC(=O)C4(C(=O)Nc5c(F)cc(F)cc5F)CC4)cc3)c2cc1Oc1ccc(N)cn1 | 33.3% (inactive)
COc1ccc(CCN(C)CCCC(C#N)(c2ccc(OC)c(OC)c2)C(C)C)cc1OC (centres undefined) | 97.9% (inactive) and 89.5% (inactive)
O=C(Nc1ccc([N+](=O)[O-])cc1)C(=O)Nc1ccc([N+](=O)[O-])cc1 | 105% (inactive)
N#Cc1c(Nc2ccccc2)nn2c(-c3ccc([N+](=O)[O-])cc3)ccnc12 | 106% (inactive)
CN1CCN(c2ccc(OC(F)(F)F)c(Nc3ncc4c(n3)-c3c(c(C(N)=O)nn3CCO)CC4)c2)CC1 | 9.13% (active)
O=c1c2c([nH]c3ccccc13)CCCC2 | 88.2% (inactive) and 14.6% (inactive)
[2H]C([2H])([2H])Oc1cccc(/C=C/C(=O)/C=C(/C=C/c2cccc(OC([2H])([2H])[2H])c2OC([2H])([2H])[2H])OB(F)F)c1OC([2H])([2H])[2H] | 54.6% (inactive)
COc1ccc(NC(=O)c2ccc(NC3=C(c4ccc(Cl)cc4)C(=O)NC3=O)cc2)cc1 | 88.1% (inactive)
COc1ncc(F)c(OC)n1 | 98.7% (inactive)
NC(=O)Nc1ccc2ncnc(Nc3ccc(Cl)cc3)c2c1 | -7.15% (active)
CCOC(=O)C1=C(N)Oc2cc(OC)ccc2C1c1ccc(F)c(F)c1 (centres undefined) | -37.8% (active)
S=c1[nH]ccn1-c1c(Cl)cccc1Cl | 110% (inactive)
COc1ccc(C(C)=C(c2ccc(OCCN(C)C)cc2)c2ccc(OCCN(C)C)cc2)cc1 | -76.9% (active)
Cc1cc(=O)oc2cc(Oc3nc(-c4ccc(Cl)cc4)cn4c(-c5ccc(Cl)cc5)cnc34)ccc12 | 84.8% (inactive)
Cc1ccc(C(=O)Nc2ccccc2C(=O)N/N=C(\c2ccccc2)c2ccccn2)cc1 | -1.12% (active)
